The structures appear in SMILES notation. Where “and” joins values, the source holds several entries; their conditions need not be identical. Equal entries are not always repeated. About 83,000 compounds went through this panel and 20% of them were active in at least one assay; those are over-represented in the sample as a whole.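 Percent growth is the endpoint: 0 to 100 indicates growth inhibition (40 means 60% inhibition), 0 means no net growth, and negative values indicate cell death.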 Calls of active or inactive are those of the source. Rule for the calls: active = growth percent below 10; inactive = the rest.

Test systems include HCT-15 colon; SNB-75 CNS; U251 CNS; PC-3 prostate; SK-MEL-5 melanoma; UACC-62 melanoma; LOX IMVI melanoma; SK-MEL-28 melanoma.
What all share (test): NCI-60 one-dose screen, 48 h (100 = growth as untreated, 0 = no growth, -100 = all killed)
The test system of the next assay is HT29 colon. The conditions noted are these: 10 µM.
The next assay concerns SNB-19 CNS. The conditions noted are these: 10 µM.

On to `O=c1ccn(C2CC(O)C(COC(c3ccccc3)(c3ccccc3)c3ccccc3)O2)c(=O)[nH]1` (stereo unspecified), for which the growth with HCT-15 colon (10 µM) was 88.9% (inactive); in the assay with HCT-15 colon (100 µM) it was 33.4% (inactive); in the assay on SNB-75 CNS (10 µM), 83.2% (inactive); in the assay on SNB-75 CNS (100 µM), 57.8% (inactive); in the assay with U251 CNS (10 µM unless noted), 55.5% [100 µM] (inactive); with PC-3 prostate (10 µM) it was 59.5% (inactive). Also, the growth in the assay with PC-3 prostate (100 µM) was 15% (inactive); in the assay on SK-MEL-5 melanoma (10 µM), 93.3% (inactive); in the assay with SK-MEL-5 melanoma (100 µM), 32.2% (inactive); in the assay on UACC-62 melanoma (10 µM), 82.6% (inactive); with UACC-62 melanoma (100 µM), 29.8% (inactive); in the assay with LOX IMVI melanoma (10 µM unless noted), 79.2% (inactive). Further, the growth in the assay with SK-MEL-28 melanoma (10 µM) was 118% (inactive); with SK-MEL-28 melanoma (100 µM), 45.6% (inactive).
For `CCCCCCCCCCCC[N+](C)(C)Cc1ccccc1`, the growth in the assay with HCT-15 colon (10 µM) was 90.8% (inactive); in the assay with HT29 colon it was 5.91% (active); in the assay with SNB-75 CNS (10 µM), -12.7% (active); in the assay on SNB-19 CNS, 20.5% (inactive); with U251 CNS (10 µM unless noted), 17.3% (inactive); in the assay on PC-3 prostate (10 µM), -18.7% (active). Moreover, the growth was -87.1% (active) with SK-MEL-5 melanoma (10 µM unless noted), -41.2% (active) with UACC-62 melanoma (10 µM), 25.9% (inactive) in the assay on LOX IMVI melanoma (10 µM unless noted) and 17.5% (inactive) in the assay with SK-MEL-28 melanoma (10 µM).
Turning to `Cc1nc(N=C(N)N)nc2ccc3ccccc3c12`, the growth in the assay with HCT-15 colon (10 µM) was 71.8% (inactive); with HT29 colon it was 1.55% (active); in the assay on SNB-75 CNS (10 µM), -10.3% (active); in the assay on SNB-19 CNS it was -11.5% (active); in the assay on U251 CNS (10 µM unless noted), -17% (active); with PC-3 prostate (10 µM), -19.2% (active). Moreover, the growth in the assay on SK-MEL-5 melanoma (10 µM unless noted) is 2.88% (active); in the assay on UACC-62 melanoma (10 µM), -20.9% (active); in the assay with LOX IMVI melanoma (10 µM unless noted), 2.45% (active); in the assay with SK-MEL-28 melanoma (10 µM), -0.847% (active).
As for `CCCCCCCCCCCCSC(=NC)NC`, the growth in the assay with HCT-15 colon (10 µM) was -25.5% (active) and -28.8% (active); with HT29 colon, 0.0905% (active) and 2.56% (active); in the assay with SNB-75 CNS (10 µM) it was 74.8% (inactive) and 82.3% (inactive); with U251 CNS (10 µM unless noted), 8.04% (active) and 34.5% (inactive); with PC-3 prostate (10 µM), 42% (inactive) and 67.3% (inactive); in the assay on SK-MEL-5 melanoma (10 µM unless noted) it was -5.79% (active) and 69.5% (inactive). Further, the growth with UACC-62 melanoma (10 µM) was -58.4% (active) and 61.4% (inactive); in the assay on LOX IMVI melanoma (10 µM unless noted), -39.5% (active) and 26.8% (inactive); in the assay with SK-MEL-28 melanoma (10 µM), 26.8% (inactive) and 68.5% (inactive).
Consider `O=C(/C=C/c1ccccn1)c1ccccc1`, for which the growth with HCT-15 colon (10 µM) was -8.15% (active); with HT29 colon it was -67.2% (active); with SNB-75 CNS (10 µM), 66.2% (inactive); with SNB-19 CNS, 61.8% (inactive); in the assay with U251 CNS (10 µM unless noted), -31.4% (active); with PC-3 prostate (10 µM), 69.3% (inactive). Further, the growth is 74.7% (inactive) in the assay on SK-MEL-5 melanoma (10 µM unless noted), 82.4% (inactive) in the assay on UACC-62 melanoma (10 µM), -31.2% (active) in the assay on LOX IMVI melanoma (10 µM unless noted) and 100% (inactive) in the assay on SK-MEL-28 melanoma (10 µM).
For the compound `O=C(C(=Cc1ccccc1)C(=O)c1ccccc1)c1ccccc1`, the growth in the assay with HCT-15 colon (10 µM) is 28.1% (inactive) and 88.8% (inactive); in the assay with HT29 colon, 47.1% (inactive) and 91.2% (inactive); in the assay on SNB-75 CNS (10 µM), 69.7% (inactive) and 81.4% (inactive); in the assay with U251 CNS (10 µM unless noted), 86.2% (inactive); in the assay on PC-3 prostate (10 µM) it was 48.3% (inactive) and 77.7% (inactive); in the assay on SK-MEL-5 melanoma (10 µM unless noted), 66.6% (inactive) and 94.4% (inactive). Also, the growth in the assay on UACC-62 melanoma (10 µM) was 48.8% (inactive) and 66.7% (inactive); in the assay on LOX IMVI melanoma (10 µM unless noted), -56.4% (active) and 77.5% (inactive); with SK-MEL-28 melanoma (10 µM), 60.4% (inactive) and 105% (inactive).
As for `Clc1ccc(/C=C/c2ccccn2)c(Cl)c1`, the growth in the assay on HCT-15 colon (10 µM) was 68.2% (inactive); in the assay on HT29 colon, 83.3% (inactive); in the assay with SNB-75 CNS (10 µM) it was 61.2% (inactive); in the assay on SNB-19 CNS, 92.7% (inactive); in the assay on U251 CNS (10 µM unless noted), 79.1% (inactive); in the assay with PC-3 prostate (10 µM) it was 85.9% (inactive). Moreover, the growth was 81.6% (inactive) in the assay with SK-MEL-5 melanoma (10 µM unless noted), 80.6% (inactive) with UACC-62 melanoma (10 µM), 91.3% (inactive) with LOX IMVI melanoma (10 µM unless noted) and 120% (inactive) in the assay on SK-MEL-28 melanoma (10 µM).
Take `CN1CCN(CCCN2c3ccccc3Sc3ccc(C(F)(F)F)cc32)CC1`: the growth was 29.3% (inactive) with HCT-15 colon (10 µM); 5.41% (active) in the assay on HT29 colon; 52.5% (inactive) in the assay with SNB-75 CNS (10 µM); 27.9% (inactive) in the assay with U251 CNS (10 µM unless noted); 39.8% (inactive) in the assay with PC-3 prostate (10 µM); 24.5% (inactive) in the assay with SK-MEL-5 melanoma (10 µM unless noted). Also, the growth with LOX IMVI melanoma (10 µM unless noted) was 15.3% (inactive); in the assay with SK-MEL-28 melanoma (10 µM), -45.4% (active).
On to `COc1cccc2c1C(=O)c1c(O)c3c(c(O)c1C2=O)C[C@@](O)(C(=O)CO)C[C@@H]3OC1CC(N)C(O)C(C)O1` (stereo partly specified), for which the growth with HCT-15 colon (0.0025 µM) was 99.2% (inactive); with HCT-15 colon (1 µM), 81.9% (inactive); in the assay on HCT-15 colon (2.5 µM) it was 70.2% (inactive); in the assay with HCT-15 colon (10 µM) it was 15.2% (inactive); in the assay with SNB-75 CNS (0.0025 µM), 98% (inactive); with SNB-75 CNS (1 µM), 33% (inactive). For the same compound, the growth with SNB-75 CNS (2.5 µM) was 7.99% (active); in the assay on SNB-75 CNS (10 µM) it was -61.7% (active); in the assay on U251 CNS (0.0025 µM) it was 83.6% (inactive); with U251 CNS (2.5 µM), 16.4% (inactive); in the assay on U251 CNS (10 µM), 9.22% (active); with PC-3 prostate (0.0025 µM) it was 100% (inactive). Besides, the growth in the assay on PC-3 prostate (1 µM) is 54.7% (inactive); in the assay with PC-3 prostate (10 µM) it was 1.27% (active); with SK-MEL-5 melanoma (0.0025 µM) it was 93.2% (inactive); in the assay with SK-MEL-5 melanoma (10 µM), -85.1% (active); in the assay on UACC-62 melanoma (0.0025 µM), 97.5% (inactive); in the assay on UACC-62 melanoma (1 µM), 14.8% (inactive). The growth in the assay on UACC-62 melanoma (10 µM) is -60% (active); with LOX IMVI melanoma (0.0025 µM), 81.7% (inactive); in the assay on LOX IMVI melanoma (1 µM) it was 8.33% (active); with LOX IMVI melanoma (10 µM) it was 5.68% (active); in the assay on SK-MEL-28 melanoma (0.0025 µM), 93.7% (inactive); in the assay on SK-MEL-28 melanoma (1 µM), 65.7% (inactive). Further, the growth with SK-MEL-28 melanoma (2.5 µM) is 70.7% (inactive); with SK-MEL-28 melanoma (10 µM), -17% (active).
